# This is a sample that favours compounds with a hit; in the whole collection about 5.2% have one here.
# Bst PK mod – alters activity of Bacillus stearothermophilus pyruvate kinase; 51,000 compounds, 1.2% hits; purified pyruvate kinase, luminescence ATP production; ribose 5-phosphate activator present at AC10; Potency, µM; AID 361; in the data active = potency below about 11 µM; inconclusive = mostly about 12 µM to 25 µM;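 the screen sought inhibitors and activators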;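 note: potency is the fitted concentration of half-maximal effect; scaled between full activation by ribose 5 phosphate and full inhibition by luteolin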
# Luciferase inh – blocks Photinus pyralis firefly luciferase activity; Potency, µM (doses to about 57.1 µM), for inactives: at the highest dose activity change, negative = inhibition, hits mostly inhibitors; 72,000 compounds, 2.2% hits; AID 411; P08659; purified firefly luciferase, luminescence, 8 min; note: potency is the fitted concentration of half-maximal effect; % is set by controls: 0 for no effect and ±100 for the full control effect; nearly all actives have a fitted effect of over 40% in size
# Target sequence (P08659 whole entry, looked up): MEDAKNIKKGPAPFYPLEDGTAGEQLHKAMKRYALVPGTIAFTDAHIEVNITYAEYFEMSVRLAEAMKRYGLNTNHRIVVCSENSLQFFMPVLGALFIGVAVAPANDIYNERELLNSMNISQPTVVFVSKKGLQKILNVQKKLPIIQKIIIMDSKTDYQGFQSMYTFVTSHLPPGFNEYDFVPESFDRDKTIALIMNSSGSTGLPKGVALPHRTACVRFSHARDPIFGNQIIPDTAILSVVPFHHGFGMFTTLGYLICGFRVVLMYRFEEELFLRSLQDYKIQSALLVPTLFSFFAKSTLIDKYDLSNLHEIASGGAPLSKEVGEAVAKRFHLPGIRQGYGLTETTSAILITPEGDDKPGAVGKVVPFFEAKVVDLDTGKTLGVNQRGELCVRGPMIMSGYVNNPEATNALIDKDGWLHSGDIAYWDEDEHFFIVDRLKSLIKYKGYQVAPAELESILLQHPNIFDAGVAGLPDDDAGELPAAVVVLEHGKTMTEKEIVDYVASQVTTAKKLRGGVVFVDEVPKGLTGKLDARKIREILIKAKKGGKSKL
#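 Here, luciferase activity is measured as luminescence following an 8 min room-temperature reaction at 10 uM ATP, pH 7.2. Every library sample is titrated.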
# HEK293 cAMP cs – parental HEK293 cAMP activation (counter-screen). parental HEK293 CNG cAMP sensor, membrane potential fluorescence. Potency, µM (titrated, usually from 57.1 µM), without a hit: at the top dose activation, most hits filed as activators. 73,000 compounds, 2.5% hits. AID 938; note: potency is the fitted concentration of half-maximal effect; % of control where 0% means no effect; nearly all actives have a fitted effect of over 55% in size
#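 Parental HEK 293 cells stably expressing a modified CNG channel (no TSHR) report cAMP rise as membrane depolarization. Membrane potential dye with 100 uM RO 20-1724 was loaded for 60 min at room temperature, then compound added for 30 min; fluorescence read at 590 nm.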
# TSHR agonist – activates the human thyroid stimulating hormone receptor; P16473; HEK293-CNG-TSHR cells (CNG channel as cAMP sensor), membrane potential dye, cAMP; Potency, µM (top dose mostly 57.1 µM), inactives show top-dose activation, hits mostly activators; 73,000 compounds, 0.48% hits; AID 926; active = well fitted activation curve with a large enough effect in the main read-out, with a control signal flat, not every such curve was filed as active; inconclusive = small, poorly fitted or top-dose-only effect, or a change in a side signal; inactive = no such curve, though single readings can be large or run the other way; % of control where 0% means no effect;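 note: the control signal comes from parental cells without the receptor; potency is the fitted concentration of half-maximal effect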
#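 HEK 293 cells stably expressing TSHR and a cAMP-gated CNG channel; parental CNG-only cells as counterscreen. Cells preloaded 60 min with membrane potential dye plus 100 uM RO 20-1724, then compound 30 min; fluorescence read at 590 nm.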
# HEK293 cAMP cnt – TSHR-independent cAMP elevation, counter-screen | activity change, negative = inhibition, % at 32.9 µM | shares compounds with TSHR agonist | parental HEK293 CNG biosensor, cAMP membrane potential fluorescence | 150 tested, under 10 active
# Starred values were filed as active, the others as inactive; ? = inconclusive; · = no result given; [ ] = dose if it differs, or a comment. Unless noted, calls come from the whole dose curve; as a rule, active = well fitted curve in the direction sought with a large enough effect; inconclusive = small, poorly fitted or top-dose-only effect, or another doubt; inactive = no such curve, though single readings can be large; an effect the other way counts as inactive or inconclusive.
SMILES,Bst PK mod,Luciferase inh,HEK293 cAMP cs,TSHR agonist,HEK293 cAMP cnt
COC(=O)CNC(=O)C12CC3(C)CC(C)(CC(C)(C3)C1)C2,>57,-1.5%,5.2%,12.6µM*,7.7
CCOC(=O)C1C(=O)Nc2nc(C)nn2C1c1ccccc1 (stereo unspecified),>57,1.7%,-1.2%,3.98µM*,-7.3
CCOC(=O)Cc1csc(NC(=O)c2cccc(N3C(=O)CCC3=O)c2)n1,>57,-6.6%,?,?,·
Nc1nc(-c2cccnc2)nn1C(=O)Cc1ccccc1,>57,1.4%,3.8%,0.3%,·
Oc1ccccc1-c1cc(C(F)(F)C(F)F)nc(-c2ccccc2)n1,>57,2.5%,?,?,3.4
Cc1cc(=O)[nH]c(SCCOc2ccc3c(c2)CCC3)n1,>57,-0.5%,11.5%,·,24.6
Nc1cc(CN2C(=O)c3ccccc3C2=O)cc(Cl)c1O,>57,1.1%,-2.0%,2.2%,4.5[25.6 µM]
O=C(c1cc(-c2cccs2)on1)N1CCCc2ccccc21,·,-14.9%,?,?,?
CC(C)Cc1nc(N2CCN(C(=O)c3ccco3)CC2)c(C#N)c2c1CCC2,>25.6,1.3%[25.5 µM],·,·,·
Cc1nn(C)c(C)c1S(=O)(=O)N(CC(=O)Nc1ccccn1)c1ccc(C(C)C)cc1,·,0.7%,16.8%,10µM*,-8.9
COc1cc(OC)cc(C(=O)N2c3ccc(F)cc3CCC2C)c1 (stereo unspecified),>57,-1.4%,30.0%,12.6µM*,12.3
COc1ccc(CNC(=O)C2CC(c3ccc(F)cc3)=NO2)cc1 (stereo unspecified),>57,5.4%,25.3%[2.29 µM],19.1%,·
COc1ccc(S(=O)(=O)N(C)CC(=O)N2CCCCCC2)cc1OC,>57,1.0%,5.5%,0.9%,-44.2[25.6 µM]
CC(=O)Nc1ccc(S(=O)(=O)N(C)c2ccccc2)cc1,·,0.9%,0.8%,0.794µM*,4.5
CCOC(=O)c1cnc(-n2nc(C)cc2C)nc1N1CCOCC1,·,1.0%,1.0%,9.8%,·
O=C(O)COc1ccc2occ(C(=O)c3ccccc3)c2c1,>57,-1.1%,7.0%,-12.7%,·
CCOc1ccc(N(C(C)C(=O)Nc2ccc(OC)cc2)S(C)(=O)=O)cc1 (stereo unspecified),·,3.0%,-3.3%[11.4 µM],4.3%[11.4 µM],-4.4[25.6 µM]
CCc1cc(C(=O)OC)c(NC(=O)c2cc(Br)cs2)s1,>57,-0.5%,25.3%,9.3%,·
COc1cc(NC(=O)c2cc(-n3cnnc3)ccc2Cl)cc(OC)c1,·,-0.1%,6.1%,·,-1.3[25.6 µM]
Cc1ccc(S(=O)(=O)N[C@H](CO)C(=O)O)cc1,·,2.0%[11.4 µM],2.0%[11.4 µM],-2.3%[11.4 µM],·
Cc1cccc(NC(=O)c2c(O)c3cccc4c3n(c2=O)CCC4)n1,>57,1.9%,-4.6%,18.9%,·
O=C(NCc1cccs1)c1ccc(Cl)s1,>57,3.7%,6.2%,·,·
CCOc1ccc(NC(=O)C(C)SC(N)=O)cc1 (stereo unspecified),·,0.3%,-16.9%,-31.6%,-37.5[25.6 µM]
COc1ccc(CNc2nc(SC)n[nH]2)cc1OC,>57,1.6%,6.9%,3.5%,3.9[25.6 µM]
COc1ccc(C2C3=C(CCCC3=O)Nc3nc(SCc4ccccc4)nn32)cc1OC (stereo unspecified),>57,3.4%,-1.4%,0.9%,·
SMILES,Bst PK mod,Luciferase inh,HEK293 cAMP cs,TSHR agonist,HEK293 cAMP cnt
CC1(C)CC(=O)C2=C(C1)N(Cc1ccco1)C(=O)C2(O)C(F)(F)F (stereo unspecified),>25.6,1.8%[25.5 µM],·,·,·
COc1cccc(C(c2sc3nc(C)nn3c2O)N2CCN(C(=O)c3ccco3)CC2)c1 (stereo unspecified),·,3.4%,?,?,·
Cc1occc1-c1nnc(SCC(=O)NCc2ccco2)n1CC(C)C,>57,2.2%,12.2%,20µM*,-9.6
COC(=O)C1=C(C)NC(C)=C(C(=O)OC)C1c1ccc(OC(=O)c2ccco2)cc1,·,3.1%,8.9%,20µM*,-8.8
COc1ccc(-c2cc(C(F)(F)F)nc(SCCC(=O)N3CCOCC3)n2)cc1,>57,0.0%,22.9%,20µM*,13.0
COc1ccccc1C(c1nnnn1C(C)(C)C)N1CCCCCC1 (stereo unspecified),?,2.3%,27.8%,12.5%,·
Clc1ccccc1-c1nnn(Cc2ccc(-c3nn[nH]n3)cc2)n1,>57,-0.7%,29.9%,17.3%,·
O=C(CSc1nc2scc(-c3ccco3)c2c(=O)n1-c1ccccc1)N1CCOCC1,>57,-8.3%,23.2%,15.8µM*,7.0
Nc1ccc2c(c1)C(=O)N(CC1CCCO1)C2=O (stereo unspecified),>57,0.5%,3.6%,2.3%,·
CCOC(=O)C1C(=O)NC(N2CCCCC2)=NC1c1ccccc1 (stereo unspecified),>57,2.6%,1.8%,8.8%,·

# Source: PubChem BioAssay
